About 83,000 compounds went through this panel and 20% of them were active in at least one assay; those are over-represented in the sample as a whole.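 Single-concentration screen, 48 h exposure, 96-well plates. Endpoint: percent growth. Below 10 = active.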 A number with no mark means an inactive call. Calls of active or inactive are those of the source.

Test systems include HCT-15 colon; HT29 colon; SNB-75 CNS; SNB-19 CNS; U251 CNS; PC-3 prostate; SK-MEL-5 melanoma; UACC-62 melanoma; LOX IMVI melanoma; SK-MEL-28 melanoma; SK-MEL-2 melanoma; EKVX NSCLC; SN12C renal; UO-31 renal; TK-10 renal; ACHN renal; CAKI-1 renal; A498 renal; CCRF-CEM leukemia; MOLT-4 leukemia.
What all share (experiment): NCI-60 one-dose screen, 48 h (100 = growth as untreated, 0 = no growth, -100 = all killed)
What all share (settings): 10 µM unless noted

In the case of `CN(Cc1cnc2nc(N)nc(N)c2n1)c1c(Cl)cc(C(=O)NC(CCC(=O)O)C(=O)O)cc1Cl` (stereo not given), the growth was 28% in the experiment with HCT-15 colon; 30.4% with HT29 colon; 63.9% in the experiment on SNB-75 CNS; 31.7% in the experiment with SNB-19 CNS; 33.4% in the experiment with U251 CNS; 22.5% in the experiment with PC-3 prostate. In addition, the growth is 21.3% in the experiment on SK-MEL-5 melanoma; 16.4% with UACC-62 melanoma; 13.8% in the experiment with LOX IMVI melanoma; 63.3% in the experiment on SK-MEL-28 melanoma; 59.8% in the experiment on SK-MEL-2 melanoma; 42.4% in the experiment on EKVX NSCLC. Further, the growth with SN12C renal is 26.3%; in the experiment with UO-31 renal, 11.5%; in the experiment with TK-10 renal it was 36%; with ACHN renal, 29%; in the experiment on CAKI-1 renal, -20% (active); with A498 renal, 47.7%. Further, the growth in the experiment on CCRF-CEM leukemia was 34.8%; with MOLT-4 leukemia, 25.8%.
Consider `CCn1c2ccc(O)cc2c2c(C)c3c[n+](C(C)C)ccc3c(C)c21`, for which the growth in the experiment with HCT-15 colon was 67.7%; with HT29 colon, 54.8%; in the experiment with SNB-75 CNS it was 49.8%; in the experiment on SNB-19 CNS it was 7.71% (active); in the experiment on U251 CNS it was 13.5%; in the experiment with PC-3 prostate it was 61%. Further, the growth in the experiment on SK-MEL-5 melanoma is 57.1%; in the experiment with UACC-62 melanoma it was 15.1%; in the experiment with LOX IMVI melanoma, 30.9%; in the experiment on SK-MEL-28 melanoma, 22.8%; in the experiment on SK-MEL-2 melanoma, 35%; with EKVX NSCLC, 75.4%. The growth in the experiment with SN12C renal is -1.36% (active); in the experiment with UO-31 renal, 68.3%; in the experiment on TK-10 renal, 105%; in the experiment on ACHN renal it was 35.2%; in the experiment with CAKI-1 renal it was 89.8%; in the experiment on A498 renal, 68%. The values for the growth in the experiment with CCRF-CEM leukemia and with MOLT-4 leukemia were 36.5% and 22.2%, respectively.
Regarding `N=C(N)c1ccc(-c2ccc(-c3ccc(Cl)cc3Cl)s2)cc1F`, the growth in the experiment on HCT-15 colon was -75.7% (active); in the experiment on HT29 colon, -29.4% (active); in the experiment with SNB-75 CNS it was 20.7%; with SNB-19 CNS, -34.3% (active); in the experiment on U251 CNS it was -52.1% (active); in the experiment on PC-3 prostate, -14.1% (active). For the same molecule, the growth in the experiment with SK-MEL-5 melanoma is 50.8%; with UACC-62 melanoma, -54% (active); in the experiment on LOX IMVI melanoma, -89.9% (active); with SK-MEL-28 melanoma it was 83.7%; with SK-MEL-2 melanoma it was 55.8%; in the experiment on EKVX NSCLC it was 32.4%. Moreover, the growth is -27.9% (active) with SN12C renal; -90.5% (active) with UO-31 renal; 91.5% in the experiment on TK-10 renal; -100% (active) in the experiment with ACHN renal; -82.8% (active) with CAKI-1 renal; 83.7% with A498 renal. The values for the growth in the experiment with CCRF-CEM leukemia and with MOLT-4 leukemia were -26.1% (active) and -47.2% (active), respectively.
As for `COc1cc(-c2cc(-c3ccc(Nc4ncnc5cc(Cl)ccc45)cc3)nc(N3CCN(C)CC3)n2)cc(OC)c1OC`, the growth was 64.4% in the experiment with HCT-15 colon; 81.7% with HT29 colon; 49.5% in the experiment on SNB-75 CNS; 102% with SNB-19 CNS; 106% in the experiment on U251 CNS; 82.2% in the experiment on PC-3 prostate. In addition, the growth is 74.5% in the experiment on SK-MEL-5 melanoma; 97% in the experiment on UACC-62 melanoma; 86.2% in the experiment with LOX IMVI melanoma; 86.6% in the experiment on SK-MEL-28 melanoma; 93.4% in the experiment on SK-MEL-2 melanoma; 102% with EKVX NSCLC. Moreover, the growth in the experiment on SN12C renal is 88.6%; with UO-31 renal, 23.4%; in the experiment with TK-10 renal it was 136%; in the experiment on ACHN renal, 75.4%; in the experiment on CAKI-1 renal, 91%; in the experiment on A498 renal, 102%. Besides, the growth in the experiment with CCRF-CEM leukemia is 52.5%; in the experiment with MOLT-4 leukemia it was 58.1%.
Take `CC(C)CN1CC(C(=O)Nc2ccc3c(c2)-c2ccccc2C3)CC1=O` (stereo not given): the growth was 49.7% [50 µM] in the experiment on HCT-15 colon; 87.8% [50 µM] in the experiment on HT29 colon; 45.7% [50 µM] with SNB-75 CNS; 72.1% [50 µM] in the experiment on SNB-19 CNS; 72.8% [50 µM] in the experiment with U251 CNS; 57.1% [50 µM] in the experiment on PC-3 prostate. Moreover, the growth in the experiment on SK-MEL-5 melanoma is 69.4% [50 µM]; in the experiment with UACC-62 melanoma it was 47.3% [50 µM]; with LOX IMVI melanoma, 75.9% [50 µM]; in the experiment with SK-MEL-28 melanoma, 80% [50 µM]; in the experiment on SK-MEL-2 melanoma, 81.8% [50 µM]; in the experiment on EKVX NSCLC it was 70.8% [50 µM]. The growth was 72.5% [50 µM] with SN12C renal; 43.7% [50 µM] in the experiment on UO-31 renal; 87.2% [50 µM] in the experiment on TK-10 renal; 64.8% [50 µM] in the experiment on ACHN renal; 62.5% [50 µM] in the experiment with CAKI-1 renal; 85.8% [50 µM] in the experiment with A498 renal. The growth was 74.5% [50 µM] with CCRF-CEM leukemia and 61.8% [50 µM] with MOLT-4 leukemia.
Turning to `C#CCOc1ccc2ncnc(Nc3cccc(NC(=O)CCl)c3)c2c1`, the growth with HCT-15 colon is 50.6%; in the experiment on HT29 colon, 33.5%; in the experiment with SNB-75 CNS, 68.9%; with SNB-19 CNS, 71.8%; in the experiment on U251 CNS, 62.2%; in the experiment with PC-3 prostate, 70%. In addition, the growth in the experiment on SK-MEL-5 melanoma was 68.3%; in the experiment on UACC-62 melanoma it was 60.6%; with LOX IMVI melanoma it was -68.1% (active); in the experiment with SK-MEL-28 melanoma it was 90.6%; in the experiment on SK-MEL-2 melanoma it was 69.7%; in the experiment on EKVX NSCLC it was 92.9%. In addition, the growth in the experiment on SN12C renal was 69.4%; with UO-31 renal, 59.5%; with TK-10 renal it was 73.4%; in the experiment on ACHN renal, 65.8%; with CAKI-1 renal it was 81.2%; in the experiment with A498 renal, 89.1%. Besides, the values for the growth in the experiment with CCRF-CEM leukemia and in the experiment on MOLT-4 leukemia were 16.1% and 18.1%, respectively.
For `O=C1/C(=C/c2ccc(Br)cc2)COc2ccc(O)c(O)c21`, the growth was 0.349% (active) in the experiment on HCT-15 colon; 2.83% (active) in the experiment with HT29 colon; 20.4% in the experiment with SNB-75 CNS; 6.19% (active) in the experiment on SNB-19 CNS; -72.4% (active) with U251 CNS; -26.3% (active) in the experiment on PC-3 prostate. The growth in the experiment with SK-MEL-5 melanoma is 29.8%; in the experiment with UACC-62 melanoma it was -14.2% (active); with LOX IMVI melanoma it was -91% (active); in the experiment on SK-MEL-28 melanoma it was 22%; with SK-MEL-2 melanoma, 47.2%; in the experiment with EKVX NSCLC, 23.2%. For the same molecule, the growth in the experiment with SN12C renal was -41.1% (active); in the experiment on UO-31 renal, -99.2% (active); in the experiment on TK-10 renal, 4.99% (active); in the experiment on ACHN renal, -84.2% (active); with CAKI-1 renal, -36% (active); in the experiment on A498 renal, 98.9%. For the same molecule, the growth in the experiment with CCRF-CEM leukemia was -6.17% (active); with MOLT-4 leukemia, -9.5% (active).
For `Cc1cc(F)ccc1S(=O)(=O)Nc1cc(-c2c(O)ccc3ccccc23)c(O)c2ccccc12`, the growth with HCT-15 colon is 10.7%; with HT29 colon, 52.8%; with SNB-75 CNS, 46.2%; with SNB-19 CNS it was 37.4%; in the experiment on U251 CNS it was 18.6%; with PC-3 prostate it was 15.5%. Moreover, the growth was -63.6% (active) in the experiment with SK-MEL-5 melanoma; 2.8% (active) in the experiment with UACC-62 melanoma; 16% in the experiment on LOX IMVI melanoma; 29.4% with SK-MEL-28 melanoma; 5.32% (active) in the experiment on SK-MEL-2 melanoma; 19% in the experiment on EKVX NSCLC. For the same molecule, the growth in the experiment on SN12C renal is 46.6%; in the experiment with UO-31 renal it was 20.3%; with TK-10 renal it was 72.7%; in the experiment on ACHN renal, -7.97% (active); with CAKI-1 renal, 51.5%; with A498 renal, 57.7%. In addition, the growth was 21.9% with CCRF-CEM leukemia and 17.6% with MOLT-4 leukemia.

The values above are taken from PubChem BioAssay (NCI).
